The nature of assay [1]: binders of probe aFSTL3 on microarray, primary screen, stem cell growth factor project, biochemical, small-molecule microarray, fluorescence 635/667 (AID 1064).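 Also: measures binding of the biotinylated anti-FSTL3 antibody to printed compounds.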 The conditions noted are these: higher = more signal.
Assay [2] in a line: binders from COS7 lysate, DM2A8 probe, primary screen, torsin A project, cell lysate, small-molecule microarray, fluorescence 635/667 (AID 1065). Conditions: higher = more signal, COS7 lysate expressing mutant human TOR1A.
A short description of assay [3]: binders of probe aFGF2 on microarray, primary screen, stem cell growth factor project, biochemical, small-molecule microarray, fluorescence 635/667 (AID 1067).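 Also: measures binding of biotinylated aFGF2 protein to printed compounds on slides; z-score merges feature fluorescence and signal-to-noise across triplicate slides.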 Conditions: higher = more signal.
The nature of assay [4]: binders of probe aFGF10 on microarray, primary screen, stem cell growth factor project, biochemical, small-molecule microarray, fluorescence 635/667 (AID 1071).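 Also: score merges 667 nm spot intensity and signal to noise from triplicate slides.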 Conditions: higher = more signal.
The target of assay [5] is Neurogenic locus notch homolog protein 2 (Homo sapiens) (UniProt Q04721). Put plainly: Notch2 binders on small-molecule microarrays, primary screen, biochemical, small-molecule microarray, 635 nm fluorescence, stem cell growth factors (AID 1073). Conditions: Notch2 binding, higher = more signal.
The target of assay [6] is Pro-neuregulin-1, membrane-bound isoform (Homo sapiens) (UniProt Q02297). Put plainly: NRG1 binders on small-molecule microarrays, primary screen, psychiatric disease protein project, biochemical, small-molecule microarray, fluorescence 635/667 (AID 1075).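 Also: score combines 667 nm spot fluorescence with signal to noise.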 The conditions noted are these: NRG1 binding, 635 nm fluorescence, higher = more signal.
In assay [7] the test system is Neuregulin-1 EGF-like domain. Description: binders of neuregulin-1 EGF-like domain, primary screen, biochemical, small-molecule microarray, 635 nm fluorescence (AID 1081).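 Also: binding of the protein to compounds printed on small-molecule microarray slides.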 The conditions noted are these: small-molecule microarray binding, higher = more signal.
A short description of assay [8]: FRG1 promoter luciferase signal modulators, primary screen, FRG1 inhibition for FSHD, cell-based, C2C12 myotubes, firefly/Renilla luciferase, luminescence (AID 1084). Conditions: higher = more signal, called active from +8 up or from −8 down.
The nature of assay [9]: binders of probe aFST on microarray, primary screen, stem cell growth factor project, biochemical, small-molecule microarray, fluorescence 635/667 (AID 1086).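 Also: score merges 667 nm fluorescence with signal-to-noise of each printed compound spot.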 Conditions: higher = more signal.
A short description of assay [10]: binders of probe aHhip on microarray, primary screen, stem cell growth factor project, biochemical, small-molecule microarray, fluorescence 635/667 (AID 1087).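 Also: score merges spot fluorescence at 667nm with spot signal to noise ratio.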 Conditions: higher = more signal.
The test system of assay [11] is PRMT1 (protein arginine N-methyltransferase 1). Description: PRMT1 binders on small-molecule microarrays, primary screen, biochemical, small-molecule microarray, 635 nm fluorescence (AID 1088).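 Also: binding of Prmt1 protein to compounds spotted on small-molecule microarray slides.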 Conditions: small-molecule microarray binding, higher = more signal.
Assay [12] in a line: yeast growth modulation, basal conditions, primary screen, YJM789 clinical isolate, OD600, 24 h (AID 1089).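 Also: growth of clinical yeast isolate S. cerevisiae YJM 789 seeded 1000 cells per well; test concentration not given here.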 The conditions noted are these: S. cerevisiae YJM789 growth, higher = more signal, called active from +8 up or from −8 down.
Assay [13] is described as follows: fission yeast growth modulation, primary screen, strain 972, OD600, 24 h, no modulator (AID 1090).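 Also: basal condition with compound alone and no growth modifier present; test concentration not given here.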 The conditions noted are these: S. pombe 972 growth, higher = more signal, called active from +8 up or from −8 down.
Assay [14] can be described thus: S. cerevisiae growth modulation with rapamycin, primary screen, strain BY4716, OD600, 96 h (AID 1091). Also: test concentration not given here. The conditions noted are these: higher = more signal, called active from +8 up or from −8 down.
The target of assay [15] is Torsin-1A-interacting protein 2 (Homo sapiens) (UniProt Q8NFQ8). Description: LULL1 binders on small-molecule microarray, primary screen, cell lysate, human LULL1 lysate, 635/667 nm fluorescence (AID 1092).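 Also: probe is lysate of COS7 cells overexpressing human LULL1; score merges per-feature 667 nm fluorescence with signal-to-noise.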 Conditions: hLULL1 lysate binding, 635 nm fluorescence, higher = more signal.
Assay [16] can be described thus: E. coli growth modulation, two-sided OD650, primary screen, E. coli filamentation project, strain DRC41, 24 h (AID 1093).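 Also: MC1000 strain lacking acrAB efflux and sulA so SOS filamentation is blocked; test concentration not given here.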 The conditions noted are these: OD650, 24 h, higher = more signal, called active from +8 up or from −8 down.
Assay [17] can be described thus: small-molecule microarray binders of probe aLefty2, primary screen, biochemical, biotinylated probe, 635/667 nm fluorescence (AID 1094).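 Also: score merges spot fluorescence near 667 nm with spot signal-to-noise ratio.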 The conditions noted are these: higher = more signal.
In assay [18] the test system is Noggin (protein binding on small-molecule microarray). Description: Noggin binders on small-molecule microarray, primary screen, biochemical, 635/667 nm fluorescence (AID 1095).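 Also: score merges 667 nm feature fluorescence with signal to noise over triplicate slides.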 Conditions: 635 nm fluorescence, higher = more signal.
Assay [19] has as its target Neurogenic locus notch homolog protein 3 (Homo sapiens) (UniProt Q9UM47). Description: NOTCH3 binders on small-molecule microarray, primary screen, biochemical, 635/667 nm fluorescence (AID 1096). Conditions: NOTCH3 binding, 635 nm fluorescence, higher = more signal.
The nature of assay [20]: small-molecule microarray binders of probe aEGFR, primary screen, biochemical, biotinylated probe, 635/667 nm fluorescence (AID 1097).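 Also: probe is a biotinylated anti-EGFR antibody binding compounds printed on slides; score combines fluorescence near 667 nm and signal to noise of each spot.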 Conditions: higher = more signal.

Activity calls are given as the source filed them.

Chain of Neurogenic locus notch homolog protein 2 (Homo sapiens) (Q04721 whole entry, looked up, canonical isoform): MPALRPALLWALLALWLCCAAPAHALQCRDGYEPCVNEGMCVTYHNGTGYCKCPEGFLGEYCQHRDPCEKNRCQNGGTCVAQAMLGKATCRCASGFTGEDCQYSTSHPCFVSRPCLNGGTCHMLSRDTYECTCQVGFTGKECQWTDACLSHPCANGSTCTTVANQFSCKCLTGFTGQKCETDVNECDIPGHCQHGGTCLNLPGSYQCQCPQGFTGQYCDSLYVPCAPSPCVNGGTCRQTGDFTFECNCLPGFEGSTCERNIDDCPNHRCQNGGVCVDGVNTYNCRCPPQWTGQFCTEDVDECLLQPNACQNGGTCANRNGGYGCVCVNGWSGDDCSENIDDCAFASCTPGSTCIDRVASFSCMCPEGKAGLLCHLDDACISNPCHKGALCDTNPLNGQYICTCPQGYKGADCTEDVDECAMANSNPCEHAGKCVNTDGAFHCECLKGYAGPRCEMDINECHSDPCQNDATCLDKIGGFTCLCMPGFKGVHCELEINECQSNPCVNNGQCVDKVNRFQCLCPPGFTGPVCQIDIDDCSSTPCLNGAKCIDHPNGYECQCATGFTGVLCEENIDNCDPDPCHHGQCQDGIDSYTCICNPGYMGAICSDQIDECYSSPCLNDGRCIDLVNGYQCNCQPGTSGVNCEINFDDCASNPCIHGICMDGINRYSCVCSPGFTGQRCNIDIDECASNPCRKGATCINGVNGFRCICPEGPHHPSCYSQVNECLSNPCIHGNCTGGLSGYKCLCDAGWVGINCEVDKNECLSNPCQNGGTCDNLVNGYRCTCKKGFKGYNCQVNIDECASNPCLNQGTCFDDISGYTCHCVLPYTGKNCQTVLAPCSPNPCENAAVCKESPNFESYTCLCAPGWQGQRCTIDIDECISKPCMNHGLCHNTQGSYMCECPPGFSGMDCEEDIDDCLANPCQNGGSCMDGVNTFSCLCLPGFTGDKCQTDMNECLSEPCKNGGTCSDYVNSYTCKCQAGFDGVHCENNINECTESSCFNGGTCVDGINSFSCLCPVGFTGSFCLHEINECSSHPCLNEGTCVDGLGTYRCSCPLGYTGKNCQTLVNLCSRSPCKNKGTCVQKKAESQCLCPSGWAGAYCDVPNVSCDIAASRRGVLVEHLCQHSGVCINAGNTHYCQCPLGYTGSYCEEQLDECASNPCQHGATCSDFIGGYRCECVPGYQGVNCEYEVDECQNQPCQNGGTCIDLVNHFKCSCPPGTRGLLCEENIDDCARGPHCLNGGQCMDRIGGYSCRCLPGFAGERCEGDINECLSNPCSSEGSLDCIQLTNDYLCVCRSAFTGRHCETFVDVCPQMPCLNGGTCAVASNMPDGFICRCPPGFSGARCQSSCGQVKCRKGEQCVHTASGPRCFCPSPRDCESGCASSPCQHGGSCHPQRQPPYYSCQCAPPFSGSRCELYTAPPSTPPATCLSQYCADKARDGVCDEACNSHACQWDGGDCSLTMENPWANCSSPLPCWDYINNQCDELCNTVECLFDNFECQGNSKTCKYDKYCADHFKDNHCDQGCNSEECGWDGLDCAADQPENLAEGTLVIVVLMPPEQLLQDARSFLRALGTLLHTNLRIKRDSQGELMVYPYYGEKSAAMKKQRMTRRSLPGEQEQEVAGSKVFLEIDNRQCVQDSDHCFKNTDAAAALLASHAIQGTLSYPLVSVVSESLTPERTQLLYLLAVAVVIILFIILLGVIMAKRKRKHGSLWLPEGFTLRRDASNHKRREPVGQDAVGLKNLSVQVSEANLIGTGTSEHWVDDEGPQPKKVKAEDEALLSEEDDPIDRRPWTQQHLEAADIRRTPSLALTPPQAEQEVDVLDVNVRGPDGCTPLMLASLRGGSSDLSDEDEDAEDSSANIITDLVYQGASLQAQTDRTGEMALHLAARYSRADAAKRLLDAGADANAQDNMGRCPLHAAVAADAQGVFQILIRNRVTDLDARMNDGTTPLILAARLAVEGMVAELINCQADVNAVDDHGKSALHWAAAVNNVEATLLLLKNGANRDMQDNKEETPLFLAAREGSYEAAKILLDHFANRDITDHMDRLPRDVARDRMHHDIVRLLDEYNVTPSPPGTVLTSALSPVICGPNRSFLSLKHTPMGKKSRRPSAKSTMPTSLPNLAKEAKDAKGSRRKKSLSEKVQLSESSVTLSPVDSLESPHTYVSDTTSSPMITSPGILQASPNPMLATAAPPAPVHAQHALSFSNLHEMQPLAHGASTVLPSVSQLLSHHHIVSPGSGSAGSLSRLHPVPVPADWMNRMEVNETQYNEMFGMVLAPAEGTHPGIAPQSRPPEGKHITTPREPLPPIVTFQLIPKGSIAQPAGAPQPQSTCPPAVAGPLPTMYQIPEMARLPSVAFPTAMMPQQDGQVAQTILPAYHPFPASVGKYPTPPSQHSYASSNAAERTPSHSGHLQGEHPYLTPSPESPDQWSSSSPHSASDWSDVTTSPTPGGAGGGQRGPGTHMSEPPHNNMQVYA
Chain of Torsin-1A-interacting protein 2 (Homo sapiens) (Q8NFQ8 whole entry, looked up): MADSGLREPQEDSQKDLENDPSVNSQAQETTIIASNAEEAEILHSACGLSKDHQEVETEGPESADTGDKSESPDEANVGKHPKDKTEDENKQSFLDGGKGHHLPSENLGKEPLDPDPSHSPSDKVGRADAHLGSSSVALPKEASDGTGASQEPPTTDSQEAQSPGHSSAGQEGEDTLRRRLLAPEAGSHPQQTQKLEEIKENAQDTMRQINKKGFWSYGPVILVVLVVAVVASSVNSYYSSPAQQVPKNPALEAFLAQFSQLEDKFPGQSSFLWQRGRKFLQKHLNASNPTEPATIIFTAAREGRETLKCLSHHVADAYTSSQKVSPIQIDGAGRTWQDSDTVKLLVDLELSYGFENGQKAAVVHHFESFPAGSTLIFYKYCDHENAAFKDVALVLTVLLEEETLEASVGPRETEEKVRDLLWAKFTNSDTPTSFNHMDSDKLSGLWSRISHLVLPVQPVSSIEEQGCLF
Chain of Pro-neuregulin-1, membrane-bound isoform (Homo sapiens) (Q02297 whole entry, looked up, the tested form may be a part, canonical isoform): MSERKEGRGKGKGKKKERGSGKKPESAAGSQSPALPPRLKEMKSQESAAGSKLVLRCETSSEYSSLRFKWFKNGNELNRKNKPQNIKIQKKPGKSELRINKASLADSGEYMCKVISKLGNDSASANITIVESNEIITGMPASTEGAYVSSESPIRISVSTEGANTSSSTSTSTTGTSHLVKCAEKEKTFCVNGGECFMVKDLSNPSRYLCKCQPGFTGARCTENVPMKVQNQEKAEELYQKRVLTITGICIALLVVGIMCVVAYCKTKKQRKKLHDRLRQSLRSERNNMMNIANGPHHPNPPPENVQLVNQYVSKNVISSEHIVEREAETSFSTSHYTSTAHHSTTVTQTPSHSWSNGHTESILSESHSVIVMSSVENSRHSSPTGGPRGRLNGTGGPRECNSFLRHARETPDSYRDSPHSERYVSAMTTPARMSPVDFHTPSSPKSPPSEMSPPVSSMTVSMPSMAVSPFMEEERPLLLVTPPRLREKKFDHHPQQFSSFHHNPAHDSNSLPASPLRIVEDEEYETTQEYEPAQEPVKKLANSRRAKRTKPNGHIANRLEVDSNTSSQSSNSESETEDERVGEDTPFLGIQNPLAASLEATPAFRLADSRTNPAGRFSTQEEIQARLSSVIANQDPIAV

As for `C[N+](C)(C)CCCCNC(=O)[C@H]1C[C@H]2C(=O)NCC(=O)N2[C@H]1c1ccc(O)cc1`, the composite z-score in assay [1] is -0.392; in assay [2], 1.83; in assay [3], -0.0466; in assay [4] it was 1.12; in assay [5] it was 0.943; in assay [6], 0.584. The composite z-score in assay [7] was 1.38; in assay [9] it was 0.383; in assay [10] it was -0.156; in assay [11], 1.46; in assay [15], 1.84; in assay [17] it was 0.0823. For the same compound, the composite z-score in assay [18] is 2.01; in assay [19] it was 1.04; in [20] it was 0.154. For the same compound, the z-score is 0.0635 (inactive) in [8]; -0.826 (inactive) in assay [12]; 0.0918 (inactive) in assay [13]; -1.71 (inactive) in [14]; 0.509 (inactive) in assay [16].

Turning to `COC(=O)c1ccc(OC)c(/C=C\CC(CCc2ccccc2)OC(C)=O)c1` (stereo not given), the composite z-score in assay [1] was -0.28; in [2] it was -0.115; in [3], -0.118; in assay [4], -0.672; in assay [5] it was -0.394; in assay [6] it was -0.289. Besides, the composite z-score in assay [7] was -0.288; in assay [9] it was -0.458; in [10], 0.101; in assay [11] it was -0.0961; in assay [15] it was 0.324; in assay [17], -0.154. Also, the composite z-score in [18] is -0.358; in assay [19] it was -0.255; in assay [20], -0.0899. The z-score in assay [8] is -2.76 (inactive); in [12], -0.714 (inactive); in assay [13], -0.645 (inactive); in [14] it was -0.21 (inactive); in [16] it was -0.031 (inactive).

With `COc1ccc(C#Cc2ccc3c(c2)[C@]2(C(=O)N3)[C@H](c3ccc(OCCO)cc3)N3[C@H](c4ccccc4)[C@H](c4ccccc4)OC(=O)[C@H]3[C@@H]2C(=O)N2CCN(c3ncccn3)CC2)cc1`, the composite z-score was -0.176 in [1]; 0.07 in assay [2]; -0.093 in [3]; 0.344 in [4]; 1.2 in assay [5]; -0.132 in assay [6]. Further, the composite z-score in assay [7] was 0.135; in assay [9] it was -0.0006; in assay [10] it was -0.318; in [11], 0.61; in assay [15], 1.51; in [17] it was -0.105. The values for the composite z-score in [18], in assay [19] and in assay [20] were 0.346, 0.824 and -0.0928, respectively. Besides, the z-score was 0.781 (inactive) in [8]; 1.86 (inactive) in [12]; 1.23 (inactive) in [13]; 4.94 (inactive) in assay [14]; 2.6 (inactive) in [16].

As for `CCCC=C(CCC)[C@@H](NS(=O)(=O)CC)c1ccccc1`, the composite z-score in assay [1] was -0.14; in assay [2], -0.534; in [3] it was 0.0583; in assay [4], 0.576; in [5] it was 1.15; in assay [6] it was 0.808. Further, the composite z-score in [7] is 1.09; in assay [9], 0.725; in assay [10], -0.0645; in [11], 1.17; in assay [15] it was 2.57; in assay [17] it was 0.195. Further, the composite z-score in assay [18] is 0.222; in assay [19], 1.16; in assay [20], 0.0093. Moreover, the z-score in assay [8] is 1.33 (inactive); in assay [12] it was 0.472 (inactive); in assay [13], 1.22 (inactive); in assay [14] it was 0.565 (inactive); in assay [16] it was -0.66 (inactive).

Consider `C[C@H]1ON(c2ccccc2)[C@@H](c2ccccc2)[C@@H]1C(=O)N1C(=O)OC[C@@H]1c1ccccc1`, for which the composite z-score in assay [1] is -0.331; in assay [2], -0.111; in assay [3], -0.019; in assay [4], 0.602; in assay [5], 0.527; in [6], 0.211. For the same compound, the composite z-score in [7] is 0.656; in assay [9] it was 0.0477; in assay [10], -0.374; in [11], 0.648; in assay [15], 0.352; in assay [17], -0.159. For the same compound, the composite z-score in assay [18] is 0.743; in assay [19], 0.848; in assay [20] it was -0.0409. Also, the z-score in assay [8] was 0.84 (inactive); in assay [12] it was 0.386 (inactive); in assay [13] it was -0.0839 (inactive); in assay [14] it was -0.299 (inactive); in assay [16], -0.0337 (inactive).

(Values after PubChem BioAssay.)
